Sampled rows, rich in hits. Any-hit rate of the full collection: about 6.9%.
HCV NS3h FP = blocks HCV NS3 helicase binding to DNA | NS3h Cy5-dT15 DNA binding, fluorescence polarization | inhibition, % at 100 µM | hit rate 1.6% among 16,000 | AID 687043;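 active means inhibition above the average over every tested compound plus 3 SD, cut at about 40% in these data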
Cy5 interf NS3h = enhances or quenches Cy5 fluorescence in NS3h assay; AID 720488; hit rate 6% among 16,000; Cy5-dT15 DNA with NS3h, fluorescence interference; actives lie on both sides; signal over control mean, under 1 quenches; fluorescence interference ratio at 100 µM;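 active means compound fluorescence over control fluorescence at most 0.8, a quencher, or at least a set upper limit, an enhancer; inactive means ratio between 0.8 and the set upper limit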
HCV NS3h conf = confirmation of hepatitis C virus NS3 helicase inhibitors; shares compounds with HCV NS3h FP; inhibition, % at 100 µM; hit rate 20% among 240; NS3h binding to Cy5-dT15 DNA, fluorescence polarization;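 active means percent inhibition of 50% or more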
SSB FP counter = E. coli SSB-DNA binding inhibition, NS3h counter-screen | E. coli SSB binding Cy5-dT15, fluorescence polarization | inhibition, % at 100 µM | shares compounds with HCV NS3h FP | hit rate 40% among 240;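 active means inhibition of at least 50%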;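 further: displacers lower Cy5 polarization so higher inhibition means more SSB displaced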
Target sequence (P0AGE0 whole entry, looked up): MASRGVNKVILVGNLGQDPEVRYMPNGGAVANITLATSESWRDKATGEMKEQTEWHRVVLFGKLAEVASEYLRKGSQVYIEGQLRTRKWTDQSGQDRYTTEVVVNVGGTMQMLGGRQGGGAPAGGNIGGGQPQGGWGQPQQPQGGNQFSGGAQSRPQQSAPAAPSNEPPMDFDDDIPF
Cy5 SSB fluor CB = Cy5 fluorescence interference in NS3h counter-screen; shares compounds with HCV NS3h FP; Cy5-dT15/E. coli SSB fluorescence interference; actives lie on both sides; fluorescence interference ratio at 100 µM; hit rate 8% among 240;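 active means fluorescence interference ratio at or above 1.2, signal boosting, or at or below 0.8, signal quenching; inactive means ratio between 0.8 and 1.2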
Cy5 interf conf = confirmation counter-screen for HCV NS3 helicase inhibitors: fluorescence interference; shares compounds with HCV NS3h FP; Cy5-dT15 DNA/NS3h fluorescence interference counterscreen; fluorescence interference ratio at 100 µM, hits read low; hit rate 44% among 240;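 active means fluorescence interference ratio at or below 0.8 quencher or at or above a set limitenhancer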
Each line names hits and unclear results; the compound was inactive in the other large screens (follow-up assays come after a bar, where shown).

O=C(Nc1ccc(Cl)c(Cl)c1)C1CC(=O)N(c2cccc([N+](=O)[O-])c2)C1 (stereo unspecified)	none | HCV NS3h conf inactive | SSB FP counter inactive | Cy5 SSB fluor CB inactive | Cy5 interf conf inactive
O=c1oc2ccccc2c(O)c1C=C1C=Nc2ccccc21	HCV NS3h FP 46 | HCV NS3h conf inactive | SSB FP counter inactive | Cy5 SSB fluor CB inactive | Cy5 interf conf inactive
CN(C)c1ccc(C(=O)Nc2ccc(S(N)(=O)=O)cc2)cc1	HCV NS3h FP 78.2 | HCV NS3h conf 57.3 | SSB FP counter inactive | Cy5 SSB fluor CB inactive | Cy5 interf conf 0.784
CCOc1ccc(Cl)cc1/C=C1/SC(=S)N(CC)C1=O	none
CCn1c(-c2ccc(Cl)cc2Cl)n[nH]c1=S	none
Cc1ccc(N2C(=O)NC(=O)/C(=C\c3ccc(O)c(Br)c3)C2=O)cc1	none
Cc1ccc(-c2ccc(/C=C3\SC(=S)NC3=O)o2)c([N+](=O)[O-])c1	none
O=c1[nH]c(=O)n(-c2ccc(Br)cc2)c(O)c1C=C1C=CC=N1	none
CCN(CC)c1ccc(N=Cc2c(O)[nH]c(=S)[nH]c2=O)cc1	HCV NS3h FP 94, Cy5 interf NS3h 0.73 | HCV NS3h conf 54 | SSB FP counter 70 | Cy5 SSB fluor CB inactive | Cy5 interf conf 0.79
CCOc1ccc(C(=O)Nc2ccc(N3CCOCC3)c(Cl)c2)cc1Cl	none
O=C(NC(=S)Nc1nc(-c2ccccc2)cs1)c1ccc(Cl)cc1	none
CCc1ccc(OCC(=O)Nc2cc3nn(-c4ccc(OC)cc4)nc3cc2C)cc1	none
Cc1ccc(N2C(=O)c3ccccc3NC2c2cccc(F)c2)cc1 (stereo unspecified)	none | HCV NS3h conf inactive | SSB FP counter inactive | Cy5 SSB fluor CB inactive | Cy5 interf conf 0.722
Cc1ccc(-c2cc(C(F)(F)F)n3nc(C(=O)OC(C)C)cc3n2)cc1	none
O=[N+]([O-])c1ccc(NC(=NS(=O)(=O)c2ccc(Cl)cc2)c2ccccc2)cc1	none
NC1=NC(=O)/C(=C/c2cc(Cl)c(OCc3ccccc3)c(Cl)c2)S1	none
O=C(O)CN(c1ccccc1)S(=O)(=O)c1ccccc1[N+](=O)[O-]	none
O=C(CCCN1C(=O)/C(=C\c2cccc(Br)c2)SC1=S)Nc1ccc(C(=O)O)cc1	none | HCV NS3h conf inactive | SSB FP counter inactive | Cy5 SSB fluor CB inactive | Cy5 interf conf inactive
O=[N+]([O-])c1ccccc1CN1CCN(Cc2cc(Br)ccc2O)CC1	none
Cc1ccc(C)n1/N=C1/NC(=O)CS1	HCV NS3h FP 90 | HCV NS3h conf 77 | SSB FP counter 107 | Cy5 SSB fluor CB inactive | Cy5 interf conf inactive
COc1ccc(-c2nc(-c3ccccc3)c(-c3cc([N+](=O)[O-])ccc3C)[nH]2)c(OC)c1	none
COc1ccc(OC)c(N2C(=O)NC(=O)C(=Cc3cccs3)C2=O)c1	HCV NS3h FP 95.3 | HCV NS3h conf inactive | SSB FP counter inactive | Cy5 SSB fluor CB inactive | Cy5 interf conf inactive
NC1=NC(=O)/C(=C\c2ccccc2Cl)S1	none
S=C(c1ccc(-c2ccc(Cl)c(Cl)c2)o1)N1CCN(c2ccccc2)CC1	none
COCCCn1c(O)c(C2=c3ccccc3=NC2=O)sc1=S	none
Cc1ccc(-c2nnc(SCC(=O)Nc3ccc(F)cc3)o2)cc1	HCV NS3h FP 62 | HCV NS3h conf inactive | SSB FP counter inactive | Cy5 SSB fluor CB inactive | Cy5 interf conf inactive
COc1ccc(C2C(=C(O)c3ccc(C)cc3)C(=O)C(=O)N2CCCn2ccnc2)c(OC)c1 (stereo unspecified)	none
O=C1NC(=O)N(c2cccc(Cl)c2)C(=O)/C1=C/c1ccc(O)c(Cl)c1	none
Cc1c(Br)c(C(F)(F)F)nn1CC(=O)Nc1cc(C(F)(F)F)ccc1Cl	none
CN(C)c1ccc(/C=C(\NC(=O)c2ccccc2)C(=O)N/N=C\c2cc(O)ccc2[N+](=O)[O-])cc1	HCV NS3h FP 45, Cy5 interf NS3h 0.65 | HCV NS3h conf inactive | SSB FP counter 76 | Cy5 SSB fluor CB 0.79 | Cy5 interf conf 0.73
Cc1ccc(/C=C2N=C(/C=C/c3ccccc3)OC/2=O)s1	none
O=C(O)C1Nc2c(Cl)cc(Cl)cc2C2C=CCC12 (stereo unspecified)	HCV NS3h FP 96.6 | HCV NS3h conf 57.3 | SSB FP counter 103.6 | Cy5 SSB fluor CB inactive | Cy5 interf conf 0.748
COc1ccc(NC(=O)/C(C#N)=C/c2cc(C)n(-c3ccc(NC(C)=O)cc3)c2C)cc1	none
Cc1cc(C)cc(NC(=O)C(=O)NCc2cccnc2)c1	none
CCOc1ccc2ccccc2c1C=C1C(=O)NC(=S)NC1=O	HCV NS3h FP 44 | HCV NS3h conf inactive | SSB FP counter inactive | Cy5 SSB fluor CB inactive | Cy5 interf conf inactive
Cc1cc(C)cc(N2C(=O)NC(=O)/C(=C\c3ccc(O)c(Br)c3)C2=O)c1	none | HCV NS3h conf inactive | SSB FP counter inactive | Cy5 SSB fluor CB inactive | Cy5 interf conf 0.75
O=C(NC(=S)Nc1ccc(Cl)cc1Cl)c1cccs1	none
COc1cc(OC)c(/C=C2\C(=O)NC(=O)N(c3cccc(C)c3)C2=O)cc1Br	none
O=C1OC(c2ccc(F)cc2)=N/C1=C\c1ccc(Cl)cc1	none
O=C(Nc1ccc(N2CCCCC2)cc1)c1ccc(-c2ccccc2)cc1	none
COc1ccc(C2CC(C(F)(F)F)n3nc(C(=O)NCc4cccs4)c(Cl)c3N2)cc1OC (stereo unspecified)	none
O=C1NC(=Nc2ccc(O)cc2)S/C1=C\c1ccccc1	HCV NS3h FP 46 | HCV NS3h conf inactive | SSB FP counter inactive | Cy5 SSB fluor CB inactive | Cy5 interf conf inactive
Cc1ccccc1-n1c(O)c(C=C2C=CC=N2)c(=O)[nH]c1=S	HCV NS3h FP 62.6, Cy5 interf NS3h 0.751 | HCV NS3h conf 58.4 | SSB FP counter 140.0 | Cy5 SSB fluor CB 0.72 | Cy5 interf conf 0.738
Cc1ccc(NC(=O)C2CC(=O)N(c3ccc(Br)cc3)C2)cc1Cl (stereo unspecified)	none
O=C(Nc1ccccc1C(=O)Nc1ccccn1)c1ccccc1F	none
Cc1ccc(SCC(=O)Nc2cccc([N+](=O)[O-])c2)cc1	none
O=C(Nc1cccc(Oc2ccc(C(=O)O)c(C(=O)O)c2)c1)c1ccc(-c2ccccc2)cc1	HCV NS3h FP 52 | HCV NS3h conf inactive | SSB FP counter inactive | Cy5 SSB fluor CB inactive | Cy5 interf conf 0.74
CCc1ccc(OCC(=O)Nc2ccc(-c3nc4ccccc4s3)c(O)c2)cc1	none
CCCC(C(=O)O)N1C(=O)/C(=C\c2ccc(-c3ccc([N+](=O)[O-])cc3)o2)SC1=S (stereo unspecified)	HCV NS3h FP 84.1 | HCV NS3h conf inactive | SSB FP counter 53.9 | Cy5 SSB fluor CB inactive | Cy5 interf conf 0.705
CNc1cc([N+](=O)[O-])ccc1N/C=C\C(=O)c1ccc2ccccc2c1	none
O=C(NCCO)C(=O)NCCc1ccccc1	none
